Compound activity from PubChem BioAssay.
ST2 IL33 inh = blocks human ST2 binding to IL-33; Q01638; AlphaLISA ST2-Fc/biotin-IL-33 interaction, 1 h; inhibition, % for hits at 17 µM; 78,000 compounds, 2.3% hits; in the data active means inhibition above about 30%
Target sequence (Q01638 whole entry, looked up): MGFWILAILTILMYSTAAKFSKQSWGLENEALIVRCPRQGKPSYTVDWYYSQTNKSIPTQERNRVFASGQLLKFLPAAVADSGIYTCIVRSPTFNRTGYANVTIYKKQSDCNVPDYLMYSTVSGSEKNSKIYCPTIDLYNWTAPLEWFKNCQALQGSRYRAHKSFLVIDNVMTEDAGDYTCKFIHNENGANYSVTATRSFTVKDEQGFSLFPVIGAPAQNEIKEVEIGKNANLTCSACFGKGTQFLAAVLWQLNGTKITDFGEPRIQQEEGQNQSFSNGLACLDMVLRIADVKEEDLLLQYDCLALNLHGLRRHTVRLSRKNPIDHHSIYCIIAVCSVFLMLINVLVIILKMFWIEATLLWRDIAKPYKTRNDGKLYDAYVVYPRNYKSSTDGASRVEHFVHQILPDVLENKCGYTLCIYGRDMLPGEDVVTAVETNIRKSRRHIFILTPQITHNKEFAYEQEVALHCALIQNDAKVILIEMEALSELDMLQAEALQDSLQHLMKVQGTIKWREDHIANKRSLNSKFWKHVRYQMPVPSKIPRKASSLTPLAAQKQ
* marks the source's active call; other numbers are inactive results; i = inactive. This is one part of a sample in which hits are shown more often than they occur.

SMILES | ST2 IL33 inh
COCc1cc(C)nc(NN)c1C#N | i
O=C(COc1ccccc1)Nc1nc(-c2ccccc2)cs1 | i
COc1cccc(Nc2cc(C)nc3ccc(Cl)cc23)c1 | i
COC(=O)CCC(=O)N1CCN2CCNC(=O)C2C1 (stereo not drawn) | i
O=C(CSc1nc2c(c(=O)n1-c1ccc(F)cc1)SCC2)NCc1ccc(F)cc1 | i
Cc1ccc(C(=O)N2CCCC2)cc1[N+](=O)[O-] | i
COc1ccc(OC)c(S(=O)(=O)NC2CCCCC2C)c1 (stereo not drawn) | i
COc1ccc2c(=O)c(-c3ccc4c(c3)OCCCO4)coc2c1 | i
Cc1ccc(Cl)cc1NC(=O)CN1CCN(Cc2ccccc2F)S1(=O)=O | 97%*
CCc1ccc2nc(C)cc(C(=O)N(C)Cc3nc(C4CC4)no3)c2c1 | i
O=C1CCCN2N=C(SCC(=O)NCCc3ccccc3)SC2=N1 | i
CC(=O)Nc1cccc2c1sc1nc3n(c(=O)c12)CCCCC3 | i
O=[N+]([O-])c1ccc(S(=O)(=O)N2CCN(c3ccccn3)CC2)cc1 | i
CC(=O)N(C1=C(NC2CCCCC2)C(=O)c2ccccc2C1=O)c1ccc(F)c(F)c1 | 45%*
CC1(C)[C@H]2CC=C(CN3CCN(c4ccc([N+](=O)[O-])cc4)CC3)[C@@H]1C2 | 42%*
Cc1cc(/C=C2/C(=O)NC(=O)N(c3ccccc3)C2=O)c(C)n1-c1ccc([N+](=O)[O-])cc1 | i
Cc1ccc(NC2CCCN(C(=O)c3cc(=O)c4ccccc4o3)C2)cc1C (stereo not drawn) | i
CCOc1ccccc1C1C(C(=O)OCCSCC)=C(C)NC2=C1C(=O)CC(C)(C)C2 (stereo not drawn) | i
Cc1ccc(NC(=O)N2Cc3[nH]cnc3C[C@H]2c2nc(-c3ccc4ccccc4c3)no2)cc1 | i
COc1ccc(Nc2ncnc3c2cnn3-c2ccc(C)cc2C)cc1OC | i
Cn1c(=O)c2c(nc(N3CCN(c4ccccn4)CC3)n2Cc2ccccc2F)n(C)c1=O | i
CC(C)(C)CC(=O)Nc1ccccc1[N+](=O)[O-] | i
CCCC(=O)Nc1ccc(Nc2nc(C)cc(N(C)C)n2)cc1 | i
CC(C)Cc1nc2cc(NS(=O)(=O)N(C)C)cc(C(=O)N3CCc4ccccc4C3)c2n1C | i
CCCCC(CC)CNC(=O)CN1C(=O)c2ccccc2C1=O (stereo not drawn) | i
SMILES | ST2 IL33 inh
C=C(C)Cn1c(-c2ccc(N)cc2)nc2ccccc21 | i
Cc1ccc(-n2c(SCC(=O)N3CCCCCC3)nc3c(c2=O)SCC3)cc1 | i
CCOc1cc(C=C2C(=O)OC(C)(C(C)(C)C)OC2=O)ccc1OC (stereo not drawn) | i
Cn1c(=O)c2c(nc3n2CC(c2ccc(Cl)cc2)=NN3CCO)n(C)c1=O | i
OCCN1CN=C(SCc2ccccc2)NC1 | i
Cn1cc(C(=O)N2CCCC(O)(CO)CC2)c2ccccc21 (stereo not drawn) | i
CCOc1ccc2sc(C=NCc3ccco3)c(O)c2c1 | 31%*
COc1ccc(N2C(=O)C(=O)C(=C(O)c3ccccc3)C2c2ccc(Cl)cc2)cc1 (stereo not drawn) | i
CN1CCN(C(=O)CC[C@@H]2CNC(=O)[C@@H]3C[C@H](NC(=O)Nc4ccccc4)CN23)CC1 | i
CC(NC(=O)COc1ccccc1O)[C@H]1CC2CCC1C2 (stereo partly drawn) | i
O=[N+]([O-])c1ccc(N2CCN(Cc3ccc(Br)s3)CC2)cc1 | 36%*
COc1ccc(-c2cc(NCc3cccnc3)nc3[nH]ccc23)cn1 | i
CC(C)Oc1ccccc1-c1nc(C(N)=O)c2c(n1)n(-c1ccc(F)cc1)c(=O)n2C | i
Cc1c(C(=O)Nc2nnc(CCC(=O)c3ccccc3)s2)cccc1[N+](=O)[O-] | i
O=C1NC(=Nc2ccccc2)SC1(CO)CO | i
O=[N+]([O-])c1ccccc1-c1ccc(/C=C/c2ccncc2)o1 | 49%*
COc1ccc(-n2c(O)c(C=Nc3ccc(OC)c(OC)c3)c3ccccc3c2=O)cc1 | i
O=C1NC(=O)c2cc(N=Cc3ccc(Cl)cc3)ccc21 | i
O=C(Oc1cccc2cccnc12)c1ccccc1F | i
Cn1c(=O)c2cc(S(=O)(=O)N(CCc3ccccc3)Cc3ccccc3)ccc2n(C)c1=O | i
C#CC(C)(C)N1C[C@@H](C)[C@](O)(c2ccccc2)C[C@@H]1C | i
Cc1ccc(C2Nc3c(ccc(C(=O)O)c3C)C3C=CCC32)cc1 (stereo not drawn) | i
Cc1ccc(NCC(O)COc2ccccc2)cc1C (stereo not drawn) | 35%*
CCc1ccc2c(c1)C1(NN=C(c3ccc(C)cc3)S1)C(=O)N2 (stereo not drawn) | 45%*
CC(=O)C1=C(O)C(=O)N(CC(CC(=O)O)c2ccccc2)C1c1ccccc1F (stereo not drawn) | i
SMILES | ST2 IL33 inh
COc1ccc(/C=C2\SC(c3ccc(C)cc3)=NC2=O)cc1OC | 30%*
COc1ccc(-c2noc([C@@H]3C[C@H](NS(=O)(=O)c4ccc(C)cc4)CN3C)n2)cc1 | i
O=[N+]([O-])c1cccc2c(Br)[nH]nc12 | i
O=C(Nc1ccccc1)N1Cc2[nH]cnc2C[C@H]1c1nc(-c2ccc3ccccc3c2)no1 | 38%*
COc1cc(/C=C2\C(=O)NC(=O)N(c3cccc(C)c3)C2=O)cc(Cl)c1O | i
Cc1cccc(NC(=O)C(C)N(c2ccccc2)S(C)(=O)=O)c1 (stereo not drawn) | i
N#Cc1nc(COc2ccccc2F)oc1N1CCCCC1 | 53%*
O=[N+]([O-])c1ccccc1OCCOc1cccc2cccnc12 | i
CCn1cc(C(=O)NC2CCCCC2)c(=O)c2cc(S(=O)(=O)N3CCCC3)ccc21 | i
Cc1ccc2nc(-c3cc(N=Cc4ccc([N+](=O)[O-])cc4)ccc3O)[nH]c2c1 | 38%*
NS(=O)(=O)c1ccc(Nc2nc(-c3ccccn3)cs2)cc1 | i
Cc1cc(C)c(-n2nnnc2SCC(=O)N2CCCC(C)C2)c(C)c1 (stereo not drawn) | i
Cc1ccsc1CN(C)c1cc(N(C)C)ncn1 | i
Cc1ccc(-n2c(SCC(=O)Nc3cccc(Cl)c3)nc3c(c2=O)SCC3)cc1 | 31%*
CC1(C)CC(=O)C(C(C2=C(O)CC(C)(C)CC2=O)c2cccc(O)c2)C(=O)C1 (stereo not drawn) | i
CCc1[nH]c2c(CNC(=O)NCc3ccco3)cc(F)cc2c1C | i
COc1ccc(NS(=O)(=O)c2ccc(NS(=O)(=O)c3ccc(C)cc3)cc2)cc1 | i
CC(=O)C1=NN(c2ccccc2)C2C(=O)N(c3ccc(C)cc3)C(=O)C12 (stereo not drawn) | i
COc1cccc(C2C(C(=O)Nc3ccccn3)=C(C)NC3=C2C(=O)CC(C)(C)C3)c1 (stereo not drawn) | i
COc1ccc(/C=C2\C(=O)N(c3ccccc3)N=C2C)cc1[N+](=O)[O-] | i
CCN(CC)CC(O)COc1cc([N+](=O)[O-])ccc1N1CCCC1 (stereo not drawn) | i
Cc1ccc(Nc2cc(C)nc(Nc3ccc(NC(=O)C(C)(C)C)cc3)n2)cc1 | 33%*
Cc1ccc(Cl)cc1-c1ccc(/C=C/[N+](=O)[O-])o1 | 51%*
